# High-throughput results (PubChem)
# The list is not random: actives were taken first. Their share in the collection is about 7.5%.
# B2AR arrestin: agonists driving beta-arrestin recruitment to human beta2-adrenergic receptor. P07550. beta-arrestin recruitment to beta2AR, cell-based reporter. Potency, µM (highest dose often 46.1 µM), without a hit: at the top dose activation, most hits filed as activators. 330,000 tested, 0.02% active. AID 492947;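 further: potency means the concentration at half of the fitted maximal effect; 0% = DMSO controls and full agonism = EC100 isoproterenol or metaproterenol; nearly all actives have a fitted effect of over 65% in size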
# ELG1 DNA repair: inhibitors of ELG1-dependent DNA repair in HEK293T cells; HEK293T ELG1-luciferase reporter, luminescence, 16 h; DNA damage induced by 5-fluorouridine; AID 504467; 330,000 tested, 2.3% active; Potency, µM (highest dose often 46.1 µM), for the others: at the top dose activity change, negative = inhibition, hits mostly inhibitors; further: potency means the concentration at half of the fitted maximal effect; nearly all actives have a fitted effect of over 55% in size
#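 5-Fluorouridine DNA damage + compound/DMSO, 2,000 cells/well, 16 h, 37 °C/5% CO2. ONE-Glo, 30 min RT, luminescence. Readout = decrease in reporter signal.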
# Gal4-VP16 FLuc: Gal4-VP16 reporter inhibition counter-screen; Potency, µM (titrated, usually from 53.6 µM), without a hit: at the top dose activity, negative = inhibition, actives largely listed as inhibitors; Drosophila S2 Gal4-VP16 UAS-luciferase, luminescence, 20 h; 310,000 tested, 3.5% active;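 further: Gal4-VP16 expression switched on by copper sulfate through the metallothionein promoter; potency means the concentration at half of the fitted maximal effect; nearly all actives have a fitted effect of over 50% in size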
# TSHR antag: human thyrotropin receptor antagonism; 330,000 tested, 0.2% active; activity change, negative = inhibition, % at 11.5 µM; P16473; AID 504810; TSHR-expressing cells, TSH-stimulated cAMP HTRF, 2 h; stronger effect = lower value;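 active means activity change below a set negative limit, meaning inhibition stronger than a set level, cut at about -70% in these data; inconclusive means activity change between two set negative limits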
# Target sequence (P16473 whole entry, looked up): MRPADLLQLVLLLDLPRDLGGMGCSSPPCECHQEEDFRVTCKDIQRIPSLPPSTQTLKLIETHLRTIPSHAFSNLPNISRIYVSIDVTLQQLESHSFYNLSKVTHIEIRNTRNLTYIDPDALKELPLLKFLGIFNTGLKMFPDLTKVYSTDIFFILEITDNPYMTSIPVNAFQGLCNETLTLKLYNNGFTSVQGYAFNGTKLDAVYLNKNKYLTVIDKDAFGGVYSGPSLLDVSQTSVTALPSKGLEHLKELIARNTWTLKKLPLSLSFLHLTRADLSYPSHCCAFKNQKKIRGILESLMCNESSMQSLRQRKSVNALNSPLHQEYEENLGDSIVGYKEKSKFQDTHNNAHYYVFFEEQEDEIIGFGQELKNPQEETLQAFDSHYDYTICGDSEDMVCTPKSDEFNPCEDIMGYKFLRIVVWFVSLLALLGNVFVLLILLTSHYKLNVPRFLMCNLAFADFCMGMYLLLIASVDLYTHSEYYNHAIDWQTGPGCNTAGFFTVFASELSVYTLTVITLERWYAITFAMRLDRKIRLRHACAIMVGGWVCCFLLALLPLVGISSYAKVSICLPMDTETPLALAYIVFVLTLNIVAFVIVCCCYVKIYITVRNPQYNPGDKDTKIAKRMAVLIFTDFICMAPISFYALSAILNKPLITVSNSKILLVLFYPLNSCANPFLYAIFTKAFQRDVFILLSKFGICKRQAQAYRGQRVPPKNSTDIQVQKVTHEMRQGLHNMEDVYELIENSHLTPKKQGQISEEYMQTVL
#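 Cell-based HTRF cAMP assay; TSHR cells + compound, TSH EC80 (4nM final), 2 h, 37 deg C. Lysis with anti-cAMP cryptate and cAMP-d2, 30 min RT, read 665/620 nm.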
# RORg inh: inhibitors of mouse ROR gamma transcriptional activity; P51450; Drosophila S2 Gal4-RORgamma UAS-luciferase reporter, 20 h; Potency, µM (top dose mostly 53.6 µM), inactives show top-dose activity change, negative = inhibition, most hits filed as inhibitors; 310,000 tested, 5.4% active; AID 2551; further: potency means the concentration at half of the fitted maximal effect; nearly all actives have a fitted effect of over 60% in size
#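 Read-out: Photinus luciferase luminescence; inhibitors lower reporter signal. Insect Schneider cells with Gal4-ROR gamma fusion under metallothionein promoter, UAS reporter; 700 uM final copper sulfate induction, 20 hr, ambient temperature.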
# * = called active by the depositor; ? = inconclusive; nt = not tested or not shown; [ ] = another dose, or the depositor's remark. Unless noted, the call rests on the fitted dose curve; in most records, active means well fitted curve in the direction sought with a large enough effect; inconclusive means small, poorly fitted or top-dose-only effect, or another doubt; inactive means no such curve, though single readings can be large; an effect the other way counts as inactive or inconclusive. Unless noted, on the % scale 0 is the no-effect control and ±100 the full control effect.
SMILES,B2AR arrestin,ELG1 DNA repair,Gal4-VP16 FLuc,TSHR antag,RORg inh
Oc1ccc(N=Nc2ccc3c(c2)OCCO3)c(O)c1,0%,?,10µM*,2,8.9µM*
O=C(CSc1nnc(C2COc3ccccc3O2)o1)NC1CCCCC1 (centres undefined),0%,?,-1%,-8,3%
COc1ccc(NC(=S)N(CCC(C)C)C(C)c2ccncc2)cc1 (centres undefined),0%,-2%,?,7,?
Cc1cc(C)n(CC(=O)n2nc(C)cc2C)n1,0%,0%,5%,-5,0.32µM*
CS(=O)(=O)c1ccc(-c2cccc(NC(=O)c3ccco3)c2)nn1,-1%,?,nt,0,nt
O=C(c1ccccc1)N1N=C(c2ccccc2)CC1c1ccccc1O (centres undefined),0%,-16%,4µM*,5,4.5µM*
COc1ccc(-c2cc(C(F)F)n3ncc(C(=O)N4CCCCC4)c3n2)cc1,-1%,?,-13%,-7,?
O=C(O)c1cnn(-c2nc(-c3ccc(Br)cc3)cs2)c1C(F)(F)F,1%,?,?,-17,2%
CCn1cc(C(=O)NCc2ccco2)c(=O)c2cc(S(=O)(=O)N3CCc4ccccc4C3)ccc21,0%,10µM*,-15%,-9,28%
Cc1nnsc1-c1onc(C)c1C(=O)Nc1cc(Cl)cc(Cl)c1,-1%,16µM*,-27%,-18,34%
Cc1ccc2nc(N(CCCN(C)C)C(=O)c3ccc(S(=O)(=O)N4CCCCCC4)cc3)sc2c1,0%,?,?,4,11µM*
Cc1ccc([N+](=O)[O-])cc1S(=O)(=O)Nc1cccc(S(=O)(=O)Nc2ccccc2C(=O)O)c1,0%,0%,nt,nt,nt
CCCCC1=CC2=C(c3ccco3)C(=O)C(C)(OC(=O)c3cccs3)C(=O)C2=CO1 (centres undefined),nt,nt,-3%,nt,-1%
O=C(Nc1ccc(NC(=O)c2cccs2)c(Cl)c1)c1ccco1,0%,-24%,-14%,-1,-20%
OCC1OC(C#Cc2ccccc2)C=CC1O (centres undefined),nt,nt,-1%[10 µM],nt,-2%[10 µM]
COCCCn1cnc2c(c1=O)c1nc3ccccc3nc1n2-c1ccccc1,6%,0%,-6%,49,6%
Clc1ccc(OCc2nc(-c3ccccn3)n[nH]2)cc1,?,-18%,-9%,17,-1%
COCCNC(=S)N/N=C(\C)c1ccc(O)cc1,0%,?,?,3,22µM*
CCN(CC)c1ccc(/C=N/Nc2nc3ccccc3[nH]2)c(O)c1,7%,?,2.8µM*,13,3.5µM*
CCCCn1c(CCn2nc(C)c(Br)c2C)n[nH]c1=S,0%,1%,?,-3,11µM*
CC1CCN(C(=O)CSCC(=O)Nc2nc(-c3cccs3)cs2)CC1,0%,?,30%,3,?
CC(SC1=NCCS1)C(=O)Nc1nnc(-c2ccc(F)cc2)s1 (centres undefined),0%,?,?,-17,7.9µM*
COc1ccc(C2CC(c3ccccc3)=NN2c2ccc(S(N)(=O)=O)cc2)cc1OC (centres undefined),0%,-20%,-4%,7,8%
O=C(c1ccccc1)N1N=C(c2ccc(F)cc2)CC1(O)C(F)(F)F (centres undefined),0%,?,?,3,?
C=CCNc1nc(Nc2ccc(-c3nc4ccccc4o3)cc2)nc(N2CCOCC2)n1,0%,15µM*,-12%,-23,-10%
SMILES,B2AR arrestin,ELG1 DNA repair,Gal4-VP16 FLuc,TSHR antag,RORg inh
O=C(c1csnn1)N1CCC2(CC1)CCN(c1cccc(-c3ccccc3)c1)CC2,nt,nt,-10%,nt,37%
Cc1ccc(NC(=O)NC(=O)N(C(C)C)S(=O)(=O)c2ccc(C)cc2)cc1,0%,?,-7%,1,-4%
Cc1cc(C)c(S(=O)(=O)NCc2ccncc2)c(C)c1,0%,?,8.9µM*,-23,?
Cc1cc(C)cc(NC(=O)COC(=O)CCn2c(C)csc2=O)c1,1%,16%,nt,3,nt
Nc1nonc1-n1nnc(C(=O)N/N=C/c2cc(Br)ccc2O)c1CNc1ccccc1,-1%,?,7.1µM*,-20,5µM*
CCOC(=O)c1sc(NC(=O)c2ccc(C)s2)cc1C,0%,?,?,7,1.3µM*
O=C(Nc1ccc(NC(=O)c2sc3ccccc3c2Cl)cc1Cl)c1ccco1,1%,?,?,8,10µM*
CCc1ccc(/C=C2\SC(=S)N(CCCC(=O)Nc3nccs3)C2=O)cc1,0%,25%,-12%,40,0.56µM*
CCOCCn1c(=NC(=O)CSCC(=O)Nc2cc(C)on2)sc2cc(OC)ccc21,0%,15µM*,4%,3,-20%
Cc1[nH]n(-c2ccccc2)c(=O)c1CCO,0%,-2%,0%,-7,-33%
CCCC(=O)Nc1ccc(C(=O)NNC(=O)c2cccs2)cc1,0%,17%,6%,14,14%
COc1cc(Br)cc(/C=C/c2ccc3cccc(O)c3n2)c1OC,-1%,-15%,?,11,2.5µM*
NS(=O)(=O)c1ccc(CCNC(=O)C(=O)NCC2OCCN2S(=O)(=O)c2ccc(F)cc2)cc1 (centres undefined),0%,9%,3%,14,-2%
C=CCC1(C(=O)NCCO)CCN(C(=O)OC(C)(C)C)CC1,0%,1%,-3%,2,-33%
CC(C)(C)c1cc(O)c(C(C)(C)C)cc1O,nt,nt,-18%,nt,-32%
C/C(=N\NC(=O)c1ccccc1)c1c(C)[nH]n(-c2ccccc2)c1=O,0%,?,1.3µM*,10,0.89µM*
COc1ccc(NC(=S)Nc2ccc(OC(F)F)cc2)cn1,0%,1%,-19%,1,1%
O=C(N/N=C1/C[C@@H](O)[C@@H](O)[C@@H]2[C@@H]3C(=O)N(c4cccc(Oc5ccccc5)c4)C(=O)[C@H]3CC[C@@H]12)OCc1ccccc1,nt,nt,-8%[10 µM],nt,4%[10 µM]
